PMC6925144, “A prospective compound screening contest identified broader inhibitors for Sirtuin 1” (Scientific Reports, 2019)
Whole data set: some 3,200 compounds, median “TSA(without NAD+) / Primary screening (TSA) / delta Tm (K)” near -0.07, cut for the highest 2% near 0.37. The sample holds the highest values, similar compounds and a random draw of the others, so the mix is not that of the screen.

What follows are compounds tested against NAD-dependent deacetylase Sirtuin 1 (human, UniProt Q96EB6) (assay: primary screen, delta tm). Settings: 10 µM.
Parameters: single well (n = 1)
Protocol: A total of 3,192 compounds extracted from the proposed lists were first screened by thermal shift assay (TSA), which determined a melting temperature shift (ΔTm) of Sirtuin 1 upon the addition of a test compound at a concentration of 10 µM (n = 1) with primary hit criteria of ΔTm > 0.45 K or ΔTm < −1.5 K. Primary hits (48 compounds) were retested in the same assay at three concentrations (5, 10, 20 µM, n = 4) for hit confirmation and for dose-dependency check. Secondary hits (41 compounds) were checked their selectivity for Sirtuin 1 based on counterscreening on unrelated protein targets (bovine carbonic anhydrase (CA) and recombinant SH2 domain of hABL1 kinase (ABL1)) at three different concentrations (5, 10, 20 µM, n = 4), which yielded 38 hit compounds, hereafter referred to as TSA hits. The TSA screening above was conducted in the absence of NAD+.

NAD-dependent deacetylase Sirtuin 1, sequence (Q96EB6 2-747 limits assumed): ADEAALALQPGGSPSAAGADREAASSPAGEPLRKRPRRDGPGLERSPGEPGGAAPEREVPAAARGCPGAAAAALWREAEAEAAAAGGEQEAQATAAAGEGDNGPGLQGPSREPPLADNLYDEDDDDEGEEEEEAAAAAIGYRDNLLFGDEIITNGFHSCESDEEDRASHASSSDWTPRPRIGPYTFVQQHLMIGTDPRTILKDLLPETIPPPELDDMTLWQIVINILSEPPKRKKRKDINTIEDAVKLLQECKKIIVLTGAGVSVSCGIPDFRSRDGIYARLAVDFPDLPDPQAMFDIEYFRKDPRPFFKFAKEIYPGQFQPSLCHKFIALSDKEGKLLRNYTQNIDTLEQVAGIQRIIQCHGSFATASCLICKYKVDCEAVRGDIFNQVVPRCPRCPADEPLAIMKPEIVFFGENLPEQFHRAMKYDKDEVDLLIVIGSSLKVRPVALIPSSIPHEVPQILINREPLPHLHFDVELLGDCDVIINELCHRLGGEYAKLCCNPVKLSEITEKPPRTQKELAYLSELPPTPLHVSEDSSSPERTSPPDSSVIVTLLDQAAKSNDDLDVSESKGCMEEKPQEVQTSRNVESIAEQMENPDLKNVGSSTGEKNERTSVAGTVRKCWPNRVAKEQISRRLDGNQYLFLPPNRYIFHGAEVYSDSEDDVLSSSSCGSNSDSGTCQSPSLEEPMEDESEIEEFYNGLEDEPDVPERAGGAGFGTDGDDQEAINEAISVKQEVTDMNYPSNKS

Row | SMILES | TSA(without NAD+) / Primary screening (TSA) / delta Tm (K)
1 | CC(=O)Nc1ccc(NC(=O)c2ccccc2SCC(=O)NC23CC4CC(CC(C4)C2)C3)cc1 | -0.21
2 | NCCOCC(=O)O | -0.23
3 | Cc1nc(N2CCC(NC(N)=O)CC2)c2c3c(sc2n1)CCCC3 | -0.03
4 | Cc1cc(N(C)C)n2nc(C(F)(F)F)c(-c3ccccc3)c2n1 | -0.18
5 | O=c1onc(-c2cnccn2)n1Cc1nc2cc([N+](=O)[O-])ccc2o1 | -0.12
6 | COc1ccc(NC(=O)c2ccc(NC(=O)c3cnoc3C)cc2)cc1OCc1cccnc1 | -0.18
7 | CN(c1ccccc1)S(=O)(=O)c1cccc(NC(=O)CCCc2c[nH]c3ccccc23)c1 | 0.52
8 | O=C1NC(=O)c2ccccc2/C1=C\NNC(=O)C12CC3CC(CC(C3)C1)C2 | 0.33
9 | COC(=O)c1cc(-c2csc(NC(=O)c3cccc(NC(=O)c4cnoc4C)c3)n2)c[nH]1 | 0.46
10 | COc1ccc(NC(=S)NN)cc1OC | 0.37
11 | Cc1ccc(N(C)S(=O)(=O)c2cccc(C(=O)Nc3ccc(Br)c(C)c3)c2)cc1 | 0.48
12 | CCCn1c(NC(=O)c2ccc3c(c2)CCC(=O)N3)nc2ccccc21 | 0.12
13 | Cc1ccc(N(C)S(=O)(=O)c2cccc(C(=O)NNC(=O)c3ccncc3)c2)cc1 | -0.08
14 | O=C1/C(=C/c2cnn(-c3ccccc3)c2)Oc2cc(O)ccc21 | 1.25
15 | O=c1c2ccccc2ncn1CC(O)c1ccccc1Cl (centres unmarked) | -0.17
16 | O=C(C1=C(O)C(=O)N(CCCN2CCOCC2)C1c1ccco1)c1cc2ccccc2o1 (centres unmarked) | 0.02
17 | c1coc(CNc2ncnc3ccsc23)c1 | 0.05
18 | COc1cc(C=C(C(=O)NCC2CCCO2)C(=O)NCC2CCCO2)ccc1OCC(=O)Nc1ccc(C)cc1 (centres unmarked) | -0.08
19 | Cc1nc(N2CCC(C(N)=O)CC2)c2c3c(sc2n1)CCCCC3 | 0.78
20 | Cc1ccc(C2C(C(=O)c3cc4ccccc4o3)=C(O)C(=O)N2CCCN2CCOCC2)o1 (centres unmarked) | 0.02
21 | CC(C)OC(=O)CC(Nc1ccc2nnnn2n1)c1ccccc1 (centres unmarked) | -0.07
22 | O=C1CCCN1Cc1ccc(-c2ccccc2CNC(=O)C23CC4CC(CC(C4)C2)C3)cc1 | -0.28

Row | SMILES | TSA(without NAD+) / Primary screening (TSA) / delta Tm (K)
23 | Cc1cc(C)c(NC(=O)CN(C)C(=O)CNC(=O)C(C)(C)C)c(C)c1 | 0.02
24 | CC(C)CCN1C(=O)c2ccc(C(=O)OCC(=O)NC(C)C34CC5CC(CC(C5)C3)C4)cc2C1=O (centres unmarked) | 0.48
25 | N#Cc1c(Cn2nnc3ccccc3c2=O)cn2ccccc12 | 0.07
26 | O=C(CCSc1ncccn1)Nc1c(Cl)cccc1Cl | -0.04
27 | c1ccc(-c2[nH]c3ccccc3c2-c2ccccc2)cc1 | 0.45
28 | O=C(CSc1nnnn1-c1ccc(O)cc1)N1N=C(c2ccc3ccccc3c2)CC1c1ccccc1 (centres unmarked) | 0.49
29 | NC1=Nc2nc3ccccc3n2C(c2ccc(-c3ccc(C(=O)O)cc3)o2)N1 (centres unmarked) | 1.36
30 | COc1ccc(NC(=O)CC23CC4CC(C2)CC(CC(=O)Nc2ccc(OC)cc2)(C4)C3)cc1 | 0.15
31 | NC(=O)c1ncn(-c2ccncc2)c1N | -0.02
32 | O=C(CCl)c1c(-c2ccccc2)[nH]c2ccccc12 | -0.04
33 | Cc1ccccc1N1C(=O)c2ccc(C(=O)OCC(N)=O)cc2C1=O | -0.08
34 | Cc1nc2cc(NC(=O)C3Cc4ccccc4O3)ccc2o1 (centres unmarked) | 0.03
35 | c1ccc(-c2[nH]c3c(ccc4ccccc43)c2-c2ccccc2)cc1 | 0.52
36 | O=C(NC1=NCCS1)c1cc(Cl)ccc1O | -0.05
37 | NC(=O)C1CCN(C(=O)c2ccc3[nH]c4c(c3c2)CCCC4)CC1 | 0.17
38 | NCC(N)C1CCC1 (centres unmarked) | -0.31
39 | O=C(COC(=O)c1ccc(CNS(=O)(=O)c2ccc(F)c(Cl)c2)cc1)c1ccccc1 | -0.03
40 | O=C(CCc1c[nH]c2ccccc12)NCCc1ccco1 | -0.05
41 | COc1ccc(NC(=O)c2ccccc2NC(=O)COC(=O)C23CC4CC(CC(O)(C4)C2)C3)cc1 | 0.19
42 | COc1ccc(CN2C(=O)/C(=C/NNC(=O)CC34CC5CC(CC(C5)C3)C4)c3ccccc3C2=O)cc1 | 0.09
43 | CC(OC(=O)c1cccc(S(=O)(=O)NCc2ccccc2)c1)C(=O)NC12CC3CC(CC(C3)C1)C2 (centres unmarked) | -0.03
44 | NC(=O)Cc1ccc(NC(=O)c2cc(Br)ccc2Cl)cc1 | -0.11

Row | SMILES | TSA(without NAD+) / Primary screening (TSA) / delta Tm (K)
45 | CC(=O)c1ccc(NC(=O)C(C)OC(=O)c2cccc(S(=O)(=O)NC(C)C34CC5CC(CC(C5)C3)C4)c2)cc1 (centres unmarked) | 0.35
46 | O=C(Cn1[nH]c(=O)c2ccccc2c1=O)NC1CCCc2ccccc21 (centres unmarked) | 0.19
47 | Cc1ccc(N(C)S(=O)(=O)c2cccc(C(=O)NNC(=O)CC34CC5CC(CC(C5)C3)C4)c2)cc1 | 0.45
48 | NC(=O)Cn1cnc2c(cnn2-c2ccccc2)c1=O | -0.08
49 | O=c1cc(CSc2nnc(Nc3ccccc3)s2)c2ccc(O)cc2o1 | 0.38
50 | COc1ccc(N(C)S(=O)(=O)c2cccc(C(=O)Nc3ccc(OC)c(OC)c3)c2)cc1 | -0.31
51 | COc1ccc(Br)cc1/C=C1/COc2ccccc2C1=O | -0.03
52 | CN(Cc1ccccc1)C(=O)NCC1CCN(c2ccncc2)CC1 | -0.02
53 | O=C(OCc1cccc2ccccc12)C1CCCCN1c1ncccn1 (centres unmarked) | -0.13
54 | CCCCc1ccc(NC(=O)c2cccc(S(=O)(=O)N(C)c3cccc(Cl)c3)c2)cc1 | 0.58
55 | Cc1nnc(CNC(=O)c2cc(-c3ccccc3)nc3c(C(N)=O)ncn23)s1 | -0.04
56 | N#Cc1ccccc1Sc1ccccc1C(=O)Nc1ccc(-c2cn3cccnc3n2)cc1 | -0.14
57 | Cc1cc2ccccc2n1CC(=O)NCC(Cc1ccccc1)N(C)C (centres unmarked) | -0.12
58 | Cc1nc(-c2ccc(CCNC(=O)c3ccc(NC(=O)c4cccs4)cc3)s2)cs1 | 0.63
59 | CC(=C/c1ccccc1)/C=N/NC(=O)c1cc(-c2ccc(C)cc2)n[nH]1 | 1.06
60 | CCC(N)COC (centres unmarked) | -0.18
61 | NC(=O)C1CCCN(c2ncnc3sc4c(c23)CCCC4)C1 (centres unmarked) | -0.18
62 | Cc1ccc(N(C)S(=O)(=O)c2cccc(C(=O)Nc3sccc3C(N)=O)c2)cc1 | 0.17
63 | Cc1[nH]c2ccccc2c1CC(=O)Nc1cccc(-c2noc(=O)[nH]2)c1 | 0.07
64 | Cc1sc2nc(CSc3ccccc3)nc(N3CCC(C(N)=O)CC3)c2c1C | 0.52
65 | O=C(Nc1cccc(S(=O)(=O)N2CCOCC2)c1)c1cn(-c2ccccc2)nc1-c1ccc(Cl)cc1 | 0.58
66 | CN(c1ccccc1)S(=O)(=O)c1cccc(NC(=O)CCc2c[nH]c3ccccc23)c1 | 0.38

Row | SMILES | TSA(without NAD+) / Primary screening (TSA) / delta Tm (K)
67 | CN(c1ccccc1)S(=O)(=O)c1cccc(C(=O)NCCc2c[nH]c3ccccc23)c1 | 0.16
68 | COc1cc(/C=N/NC(=O)c2cc3c(s2)CCCC3)ccc1OS(=O)(=O)c1cc(C)ccc1C | 0.32
69 | NC(=O)C1CCN(c2ncnc3c2c(-c2ccccc2)cn3-c2cccc(C(F)(F)F)c2)CC1 | -0.07
70 | NC(=O)c1ccc(CNC2CCCCCC2)o1 | -0.05
71 | NC(=O)c1cc2c(ccc3ccccc32)o/c1=N\c1ccc(Br)cc1 | -0.32
72 | COc1ccc(N(C)S(=O)(=O)c2cccc(C(=O)Nc3ccc(Br)cc3)c2)cc1 | 0.36
73 | Cc1ccc(N(C)S(=O)(=O)c2cccc(C(=O)Nc3ccccc3Cl)c2)cc1 | 0.07
74 | Cc1sc2nc(-c3cccnc3)nc(N3CCC(C(N)=O)CC3)c2c1C | 0.25
75 | Cc1noc(C)c1CC(=O)OCc1cn(-c2ccccc2)nc1-c1ccc(Cl)cc1 | 0.22
76 | COc1cccc(NC(=O)c2cccc(S(=O)(=O)N(C)c3ccc(C)cc3)c2)c1 | -0.02
77 | COc1ccccc1NS(=O)(=O)c1ccc(NC(=O)CNC(=O)C23CC4CC(CC(C4)C2)C3)cc1 | 0.03
78 | CC1Cc2ccccc2N1c1ncnc2ccsc12 (centres unmarked) | 0.07
79 | CCCCOc1cc(C2NC(N)=Nc3nc4ccccc4n32)ccc1OC (centres unmarked) | -0.17
80 | CN(c1ccccc1)S(=O)(=O)c1ccc(C(=O)Nc2cccc(S(=O)(=O)N3CCOCC3)c2)cc1 | 0.02
81 | O=C(NCC1CCCO1)Nc1ccc(NC(=O)c2ccccn2)cc1 (centres unmarked) | 0.07
82 | NC(=O)c1cc(NC(=O)CN2CC=C(c3ccc(O)cc3)CC2)cc(C(N)=O)c1 | 0.15
83 | O=C1NC(=S)N/C1=C\c1cc(Br)ccc1O | -0.23
84 | Cc1ccc(C(=O)NNC(=O)c2cccc(S(=O)(=O)N(C)c3ccc(C)cc3)c2)cc1 | -0.14
85 | Cc1nc2cc(C(=O)Nc3ccc(NC(=O)N4CCCCCC4)cc3)ccc2n1C | -0.04
86 | CN(c1ccccc1)S(=O)(=O)c1cccc(NC(=O)CNc2cccc3ccccc23)c1 | 0.17
